# The list is not random: actives were taken first. Their share in the collection is about 12%.
# PI5P4Ka inh: blocks human PI5P4K alpha kinase activity; PI5P4Kalpha enzyme, ADP-Glo luminescence, 60 min; active compounds read low; max response, %; 330,000 tested, 1.2% active; AID 652105; active = max response of -50% or lower; inconclusive = between -30% and -50%; inactive = -30% or higher; note: value at the top dose of about 77 µM; % is set by controls: 0 for no effect and ±100 for the full control effect
#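 Controls without substrate or without enzyme flank wells where PI5P4Kalpha converts substrate using 5 microM ATP (final). Incubation lasts 60 minutes at room temperature; ADP formed is read by ADP-Glo luminescence.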
# PLK1 PBD inh: inhibitors of human PLK1 polo-box domain binding; P53350; AID 720504; Potency, µM, for the others: max response, negative = inhibition, most hits filed as inhibitors; Plk1 PBD binding of FITC phosphopeptide, fluorescence polarization; 360,000 tested, 2.8% active; note: potency is the fitted concentration of half-maximal effect; series mostly up to about 57 µM; % is set by controls: 0 for no effect and ±100 for the full control effect; nearly all actives have a fitted effect of over 65% in size
# BAZ2B block: blocks human BAZ2B. Potency, µM (top dose mostly 114 µM), inactives show at the top dose activity change, negative = inhibition, most hits filed as inhibitors. AlphaScreen BAZ2B-H3K14Ac peptide displacement. 360,000 tested, 4.4% active; note: potency is the fitted concentration of half-maximal effect; % is set by controls: 0 for no effect and ±100 for the full control effect; nearly all actives have a fitted effect of over 60% in size
# Target sequence (Q9UIF8 whole entry, looked up): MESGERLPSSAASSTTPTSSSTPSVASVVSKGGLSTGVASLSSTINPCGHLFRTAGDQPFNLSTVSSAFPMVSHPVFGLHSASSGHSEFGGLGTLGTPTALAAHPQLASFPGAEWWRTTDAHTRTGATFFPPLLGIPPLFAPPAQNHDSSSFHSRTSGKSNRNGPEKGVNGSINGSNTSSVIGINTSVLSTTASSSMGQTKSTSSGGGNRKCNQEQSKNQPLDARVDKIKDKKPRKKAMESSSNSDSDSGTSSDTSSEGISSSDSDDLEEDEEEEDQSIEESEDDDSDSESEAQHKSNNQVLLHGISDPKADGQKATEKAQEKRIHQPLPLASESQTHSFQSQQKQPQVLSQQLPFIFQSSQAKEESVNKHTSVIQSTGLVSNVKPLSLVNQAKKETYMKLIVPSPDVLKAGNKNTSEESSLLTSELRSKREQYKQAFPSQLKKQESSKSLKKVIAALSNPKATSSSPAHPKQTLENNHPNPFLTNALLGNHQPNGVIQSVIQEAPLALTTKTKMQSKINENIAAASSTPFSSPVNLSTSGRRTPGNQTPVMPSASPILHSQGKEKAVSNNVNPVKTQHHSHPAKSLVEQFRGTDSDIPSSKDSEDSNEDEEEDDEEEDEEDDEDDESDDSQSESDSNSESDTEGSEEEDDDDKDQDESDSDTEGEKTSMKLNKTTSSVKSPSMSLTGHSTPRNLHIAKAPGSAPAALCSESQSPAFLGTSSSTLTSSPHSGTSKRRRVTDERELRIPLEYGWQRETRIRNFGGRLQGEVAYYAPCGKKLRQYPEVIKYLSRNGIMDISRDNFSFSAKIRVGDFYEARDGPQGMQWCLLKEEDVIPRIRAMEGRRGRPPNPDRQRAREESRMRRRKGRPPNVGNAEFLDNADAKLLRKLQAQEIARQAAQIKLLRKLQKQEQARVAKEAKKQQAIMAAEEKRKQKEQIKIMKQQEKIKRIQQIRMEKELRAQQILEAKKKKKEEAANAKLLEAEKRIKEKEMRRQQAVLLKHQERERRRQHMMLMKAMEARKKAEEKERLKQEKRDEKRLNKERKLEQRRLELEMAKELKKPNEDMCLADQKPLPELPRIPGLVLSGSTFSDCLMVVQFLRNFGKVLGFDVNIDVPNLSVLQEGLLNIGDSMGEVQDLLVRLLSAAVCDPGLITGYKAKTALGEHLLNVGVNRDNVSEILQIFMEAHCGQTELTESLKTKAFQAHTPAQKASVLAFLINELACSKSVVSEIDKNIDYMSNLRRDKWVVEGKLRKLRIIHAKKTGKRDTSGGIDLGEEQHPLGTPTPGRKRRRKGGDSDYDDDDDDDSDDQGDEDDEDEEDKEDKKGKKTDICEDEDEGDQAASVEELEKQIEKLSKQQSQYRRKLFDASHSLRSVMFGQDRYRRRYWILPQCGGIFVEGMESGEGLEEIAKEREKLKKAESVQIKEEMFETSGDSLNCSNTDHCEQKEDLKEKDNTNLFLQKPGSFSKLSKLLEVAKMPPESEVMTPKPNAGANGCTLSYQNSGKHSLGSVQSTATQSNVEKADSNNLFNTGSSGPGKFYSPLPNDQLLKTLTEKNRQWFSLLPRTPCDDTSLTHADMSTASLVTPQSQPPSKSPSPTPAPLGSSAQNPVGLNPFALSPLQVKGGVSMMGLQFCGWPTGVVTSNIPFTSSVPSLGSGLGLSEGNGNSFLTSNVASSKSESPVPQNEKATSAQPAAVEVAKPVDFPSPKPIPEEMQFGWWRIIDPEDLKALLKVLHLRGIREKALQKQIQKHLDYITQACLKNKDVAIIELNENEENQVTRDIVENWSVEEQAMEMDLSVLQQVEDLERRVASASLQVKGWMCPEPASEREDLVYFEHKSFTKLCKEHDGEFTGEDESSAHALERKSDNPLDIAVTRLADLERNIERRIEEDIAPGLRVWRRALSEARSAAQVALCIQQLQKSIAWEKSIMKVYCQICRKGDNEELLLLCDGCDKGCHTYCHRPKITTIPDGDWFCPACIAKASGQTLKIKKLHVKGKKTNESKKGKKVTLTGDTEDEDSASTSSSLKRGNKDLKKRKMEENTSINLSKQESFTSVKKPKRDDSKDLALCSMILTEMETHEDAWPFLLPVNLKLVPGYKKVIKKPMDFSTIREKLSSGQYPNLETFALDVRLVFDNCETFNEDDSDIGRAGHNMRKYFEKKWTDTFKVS
#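 BAZ2B 50 nM plus b-H3(5-23)K14Ac 50 nM, PBS pH 7.4/0.01% Tween-20, 30 min RT; compound added (max 110 uM), 30 min RT; streptavidin donor/Ni-chelate acceptor beads 10 ug/mL final, 20 min dark; AlphaScreen read.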
# JMJD2A Tudor inh: inhibitors of human JMJD2A Tudor domain; Potency, µM (series often up to 114 µM), inactives show at the highest dose activity change, negative = inhibition, hits mostly inhibitors; 390,000 tested, 4.4% active; O75164; AlphaScreen JMJD2A-Tudor / H3K4me3 peptide binding; note: potency is the fitted concentration of half-maximal effect; % is set by controls: 0 for no effect and ±100 for the full control effect; nearly all actives have a fitted effect of over 50% in size
# G9a block: blocks human histone lysine methyltransferase G9a. Q96KQ7. G9a H3K9 monomethylation, AlphaScreen, 2 h. Potency, µM (top dose mostly 102 µM), for the others: at the highest dose activity, negative = inhibition, usual class: inhibitors. 350,000 tested, 8.8% active; note: potency is the fitted concentration of half-maximal effect; % is set by controls: 0 for no effect and ±100 for the full control effect; nearly all actives have a fitted effect of over 75% in size
#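 Compounds were preincubated with 20 nM G9a for 15 min, after which biotinylated H3K9 peptide (500 nM) and SAM (20 uM) started a 2 h room-temperature reaction. Monomethylated product was quantified by antibody-based AlphaScreen chemiluminescence.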
# HP1b chromo inh: blocks HP1-beta chromodomain binding to methylated histone tails; 390,000 tested, 0.56% active; P83916; AlphaScreen HP1-beta / biotin-H3K9me3 peptide binding; Potency, µM (titrated, usually from 114 µM), for the others: at the highest dose activity change, negative = inhibition, usual class: inhibitors; note: potency is the fitted concentration of half-maximal effect; nearly all actives have a fitted effect of over 70% in size
#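 AlphaScreen: HP1-beta (50 nM) preformed 30 min with biotin-H3(1-18)K9me3 peptide (50 nM) in PBS pH 7.4, 0.01% Tween-20. Compound added for 30 min at RT, then streptavidin donor/nickel chelate acceptor beads (10 ug/mL) for 30 min.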
# The depositor's hits bear a star; ? = inconclusive; . = no result shown; ! = not confirmed by another sample; [ ] = dose if it differs, or a comment. Unless noted, calls come from the whole dose curve; as a rule, active = well fitted curve in the direction sought with a large enough effect; inconclusive = small, poorly fitted or top-dose-only effect, or another doubt; inactive = no such curve, though single readings can be large; an effect the other way counts as inactive or inconclusive.
SMILES,PI5P4Ka inh,PLK1 PBD inh,BAZ2B block,JMJD2A Tudor inh,G9a block,HP1b chromo inh
CCOc1cc(N2CCOCC2)c(OCC)cc1NC(=O)CSc1nccc(C)n1,-1.6,-9.8%,-22.8%,-24.5%,-50.9%,11.8%
CCc1ccc(-n2c(=O)c3c4c(sc3n(CC(=O)c3ccc(F)cc3)c2=O)CCC4)cc1,.,.,2.2%,-16.0%,0.1%[59 µM],13.2%
CCOC(=O)c1[nH]c2ccc(OC)cc2c1NC(=O)c1ccc(OC)c(OC)c1,-5.0,0.4%,-7.9%,-4.8%,50.1µM*,27.4%
Cc1cccc(N2C(=O)c3cccc4cccc(c34)C2=O)c1,-3.8,-5.2%,-1.8%,-27.2%,-3.4%[0.501 µM],57.1%
CC(C)c1ccc(/C=C(\c2nc3ccccc3[nH]2)S(=O)(=O)c2ccccc2)cc1,-2.0,-7.7%,-31.3%,-14.1%,6.4%[59 µM],-0.2%
CC1=NCCN1S(=O)(=O)c1cc([N+](=O)[O-])ccc1Cl,1.8,-13.2%,-13.8%,-1.0%,44.7µM*,-15.6%
CC(C)CC(=O)NCc1ccc2[nH]c3c(c2c1)CCCC3,-5.3,-3.4%,.,-31.8%,39.8µM*,4.4%
COc1cc(NS(=O)(=O)c2ccc(NC(=S)NC(=O)c3ccco3)cc2)nc(OC)n1,5.4,-7.4%,?,-11.6%,.,9.9%
O=C1/C(=C\c2ccccc2)CN(C(=O)CCN2CCCCC2)C/C1=C/c1ccccc1,1.2,?,.,-23.6%,.,5.1%
OC(c1ccc(Cl)c(F)c1)c1ncc(-c2ccc(F)cc2)[nH]1 (stereo unspecified),1.8,3.9%,.,.,.,.
Cc1ccc(S(=O)(=O)Nc2nc(C)c(NC(=O)Nc3ccc(Cl)cc3Cl)s2)cc1,-16.3,21.2µM*,-35.2%,-25.2%,?,-20.9%
Cc1onc(-c2ccccc2Cl)c1C(=O)NCCn1c(C)cc2ccccc21,-12.2,-10.1%,-9.3%,-23.9%,50.1µM*,15.7%
CCCn1c(CCC(=O)O)nc2cc(S(=O)(=O)N(CC)CC)ccc21,-0.3,0.5%,-22.8%,-2.1%,-1.4%[12.7 µM],40.1%
CCCCCC[n+]1c(-c2ccccc2)csc1Nc1ccccc1,22.8,4.5%,17.8µM*,-11.1%,15.8µM*,17.2%
CCCCCC(=O)Nc1cccc(C2=NOC3(C2)C[C@@H](C(N)=O)N(C(=O)c2ccc(OC)cc2)C3)c1 (stereo partly specified),1.3,0.4%,?,-34.5%,-47.5%[59 µM],10.4%
CC(C)NS(=O)(=O)c1ccc(NC(=O)C(C)OC(=O)CCC(=O)c2cccs2)cc1 (stereo unspecified),-0.4,1.7%,11.5%,1.0%,-1.4%[12.7 µM],38.1%
Cc1ccc(C2=NS(=O)(=O)N(C)C(C(=O)NCc3cccs3)=C2)cc1,-1.6,2.7%,-38.2%,-28.9%,7.5%,3.8%
Cc1cc(C)cc(NC(=O)c2ccc(N3C(=O)C4CCCCC4C3=O)cc2)c1 (stereo unspecified),5.1,3.0%,-20.0%,-14.5%,52.9%,35.6%
Cc1onc(-c2ccccc2Cl)c1C(=O)Nc1ccc(-n2nncc2-c2ccco2)cc1,.,-3.0%,?,?,39.8µM*,-5.8%
O=C(Oc1nsnc1N1CCOCC1)c1ccccc1,.,23.8µM*,-4.2%,-34.6%,35.5µM*,-23.4%
CN(CC(=O)Nc1ccc(N2CCOCC2)cc1)C(=O)c1cc(F)c(F)cc1Cl,-1.9,-6.7%,-2.3%,-19.4%,7.8%[0.501 µM],-16.8%
CCOc1cccc2sc(N(CCN(C)C)C(=O)c3ccc4c(c3)OCCO4)nc12,-1.5,-0.1%,-31.7%,-24.1%,-47.3%,-4.8%
CCC(Oc1ccccc1)C(=O)Nc1ccccc1OCc1cc(=O)n2ccccc2n1 (stereo unspecified),.,.,11.4%,2.9%,-25.9%[59 µM],23.9%[57 µM]
Cc1ccc(CN2c3ccccc3-c3nc(SCC(=O)NCCc4ccccc4)ncc3S2(=O)=O)cc1,.,.,-3.8%,-8.4%,5.6%[59 µM],16.7%
CC(C)(C)C(=O)NC(c1ccccc1)c1c(O)ccc2ccccc12 (stereo unspecified),0.1,-4.2%,-0.8%,-18.1%,?,23.0%
SMILES,PI5P4Ka inh,PLK1 PBD inh,BAZ2B block,JMJD2A Tudor inh,G9a block,HP1b chromo inh
COc1ccc(-n2cc(-c3ccccc3)c3c(NN4CCOCC4)ncnc32)cc1,-13.2,-4.6%,?,?,50.1µM*,?
Cc1cc(C)n2c(SCC(=O)N(CC(C)C)c3c(N)n(CC(C)C)c(=O)[nH]c3=O)nnc2n1,1.9,-9.1%,-0.2%,-11.7%,17.8µM*,26.0%
O=C(C1CC(=O)N(c2ccccc2)C1)N1CCC(c2nc3ccccc3[nH]2)CC1 (stereo unspecified),-25.5,-16.8%,-2.5%,-14.4%,44.7µM*,28.4%
CC#Cc1cc2c(cc1O)CCC1C2CCC2(C)C(O)CCC12 (stereo unspecified),?,-15.8%,.,79.4µM*,.,?
O=C(O)c1cc(=S)nc[nH]1,-65.1*,?,.,?,.,?
Fc1ccc(-c2cc(-c3nc(-c4cccc(Cl)c4)no3)[nH]n2)cc1,.,.,1.6%,-17.2%,9.6%[59 µM],-0.6%
O=C(NC(c1ccccc1)c1ccccc1)c1ccc(S(=O)(=O)C(F)F)cc1,1.8,-6.0%,8.8%,-7.4%,-1.6%,26.8%
Cc1cccc(-c2n[nH]c(=S)n2/N=C/c2ccc(C)o2)c1,0.2,-13.0%,-30.5%,7.94µM*,2µM*,-33.3%
COc1cccc(C(=O)Nc2ccccc2-c2nnc(-c3cccc(OC)c3)o2)c1,.,.,-15.0%,-1.1%,-3.0%[59 µM],34.1%
CCCN(CCC)C(=O)Cn1c(=O)n(-c2cccc(OC)c2)c(=O)c2c3c(sc21)CCCC3,.,.,2.3%,-12.3%,-1.5%[59 µM],23.8%
O=C1c2ccccc2CCC12OC2c1ccncc1 (stereo unspecified),-9.1,-19.7%,.,.,.,.
COc1cccc(C(=O)N2CCN(C(=O)c3cccc(F)c3)CC2)c1,2.9,-2.5%,-11.3%,-5.3%,-4.0%[59 µM],40.9%
CC(=O)c1cccc(NC(=O)CSC(=O)c2ccccc2)c1,-10.8,?,5.0%,5.2%,20µM*,46.6%
CC(Sc1nc2ccc(C(=O)c3ccccc3)cc2[nH]1)C(=O)O (stereo unspecified),-52.5*,-11.6%,-6.1%,-15.2%,?,37.0%
O=C(O)CSc1nnc(-c2cccs2)n1-c1ccc(Cl)cc1,-25.1,26.7µM*,-18.4%,17.8µM*,?,?
COC(=O)c1ccc(NC(=O)C(=O)c2cccn2C)cc1,-53.0*,5.7%,-3.5%,-5.1%,-4.2%,39.0%
CCC(C)NCCOCCOc1ccc(F)cc1 (stereo unspecified),1.0,-0.1%,?,3.16µM*,?,?
COc1ccc(-c2csc(=Nc3ccccc3)n2CCO)cc1F,.,.,50.1µM*,39.8µM*,15.8µM*,?
CCOc1ccc(OC(=O)c2c(-c3ccccc3Cl)noc2C)cc1,.,.,66.8%,43.7%,28.8%[59 µM],90.7%

# Screens (PubChem)
